According to PubChem BioAssay:

Assay: basal HepG2 mitochondrial membrane potential changes, profiling panel, cell-based, JC-1 fluorescence, 24 h, 100 nL compound (AID 1167); further: test concentration not given here
Conditions: higher = more signal

SMILES | z-score
COCC(=C=CC[C@@H](O)c1cccc(OCCO)c1)C[C@@H](O)c1ccccn1 | 0.00274
C[C@@]1([C@@H](NC(=O)c2ccc(-c3ccccc3)cc2)c2ccc(Cl)cc2)C[C@H]1C1CCCCC1 | -2.21
CCc1cccc(NC(=O)O[C@H]2[C@H](OC(=O)Nc3ccccc3-c3ccccc3)[C@@H](OC(=O)Nc3ccccc3-c3ccccc3)[C@@H](OC)O[C@@H]2CO)c1 | -1.11
C=C[C@H](CO[Si](CC)(CC)CC)N(Cc1ccc(OC(C)=O)c(OC)c1)S(=O)(=O)c1ccc(Br)cc1 | -1.25
C[C@H]1NC(=O)[C@@]23C(=O)N[C@@H](Cc4ccccc4)C2[C@H](C)[C@@]2(C)O[C@H]2C3/C=C/C/C=C\CNC(=O)[C@@H]2CCCN2C1=O (stereo not given in full) | -0.0133
CCS[C@H]1[C@@H](C(=O)O)[C@H](c2ccc(C)cc2)N(S(=O)(=O)c2ccc(C)cc2)[C@@H]1CC | 0.922
COCCOC(=O)N1C(=O)[C@@]2(c3ccccc31)[C@H](C(=O)N1CCc3cc(OC)c(OC)cc3C1)[C@H]1C(=O)O[C@H](c3ccccc3)[C@H](c3ccccc3)N1[C@@H]2c1ccc(OCCO)cc1 | 0.384
[N-]=[N+]=Nc1ccccc1[C@H]1OC(c2ccc(OCCCO)cc2)=N[C@@]1(CCS(=O)(=O)c1ccccc1)C(=O)NCC(O)CO (stereo not given in full) | -1.16
[N-]=[N+]=NCc1ccccc1[C@@H]1OC(c2ccc(OCCCO)cc2)=N[C@]1(Cc1ccccc1)C(N)=O | 1.49
C=C(CCCC)C(=O)CC[C@@H](OC(=O)c1ccccc1-c1ccccc1C(=O)O)c1ccc(OCCO)cc1 | -1.4
O=C(CS)NCCCCCCNC(=O)[C@@H]1C[C@@H]2C(=O)N[C@@H](Cc3ccccc3)C(=O)N2[C@@H]1c1cccc(OCCO)c1 | -1.28
CC(C)C(O)C1C=CC2C(=O)N(c3ccccc3)C(=O)C2N1Nc1ccc([N+](=O)[O-])cc1 (stereo not given) | -1.41
CC(C)N1C(=O)[C@@]2(Cc3ccccc31)c1ccccc1C(=O)N(Cc1ccccc1Cl)[C@H]2c1ccc(CO)cc1 | 0.407
C=CCC(OC(C)=O)[C@@H]1[C@@H](N(Cc2cc3ccccc3o2)C(=O)c2cccc3ccccc23)c2cc(OCCCO)ccc2N1C(=O)c1ccc(-c2ccccc2)cc1 (stereo not given in full) | 3.47
C=CCC(OC(C)=O)[C@@H]1[C@@H](N(Cc2ccc(-c3ccccc3)cc2)C(=O)Cc2ccc(OC)cc2)c2cc(OCCCO)ccc2N1C(=O)Cc1ccc2ccccc2c1 (stereo not given in full) | 1.25
Cc1ccc(S[C@]2(C(=O)O)CC(=O)N(C(C)C)[C@@H]2c2ccc(CO)cc2I)cc1 | 0.0957
O=C1O[C@@H](c2ccccc2)[C@@H](c2ccccc2)N2[C@@H](c3ccccc3OCCO)[C@]3(C(=O)Nc4ccc(C#CC5=CCCCC5)cc43)[C@@H](C(=O)N3CCCCCCC3)[C@H]12 | 1.19
O=C1OCCC/C=C\[C@H]2OC34C=CCN(Cc5ccccc5)C(=O)[C@H]3N(CCCO)C(=O)[C@@H]4C12 (stereo not given in full) | 0.315

SMILES | z-score
COC(=O)[C@@]1(Cc2ccc(OC)cc2)[C@H]2c3cc(C(=O)N(C)C)n(Cc4ccc(S(C)(=O)=O)cc4)c3C[C@H]2CN1C(=O)c1ccccc1 | 3.14
CC(C)C[C@@H]1NC(=O)[C@H](C(C)C)NC(=O)[C@@]23C(=O)N[C@@H](Cc4ccccc4)C2[C@H](C)[C@@]2(C)O[C@H]2C3/C=C/CC/C=C/CNC1=O (stereo not given in full) | -0.0491
COCCOC(=O)N1C(=O)[C@@]2(c3ccccc31)[C@H](c1ccc(O)cc1)N1[C@H](c3ccccc3)[C@H](c3ccccc3)OC(=O)[C@H]1[C@@H]2C(=O)Nc1nc2ccccc2s1 | -3.87
CC(C)OC(=O)C=C1C[C@@H](c2ccccn2)O[C@@H](c2ccccn2)O1 | -0.894
COC(=O)[C@@]1(Cc2ccc(F)cc2)[C@H]2c3cc(C(=O)N(C)C)n(Cc4ccc(Cl)c(C(F)(F)F)c4)c3C[C@H]2CN1C(=O)c1ccccc1 | 1.96
CC(C)(C)OC(=O)CC[C@]1(C(=O)N2CCOCC2)N=C(c2ccc(OCCCO)cc2)O[C@H]1c1ccccc1N=[N+]=[N-] | 1.27
C=C(C(=O)CC[C@@H](OC(=O)c1cccnc1)c1ccccc1OCCO)C(C)C | -1.17
NCCCCCCNC(=O)[C@@H]1C[C@@H]2C(=O)NCC(=O)N2[C@@H]1c1ccc(O)cc1 | -0.479
CCCCCCc1nc(-c2cc(C)c(OC)c(C)c2)cc2c1[Si](C(C)C)(C(C)C)OC2 | -0.48
C=CCOC(=O)[C@@H]1[C@H]2C(=O)O[C@H](c3ccccc3)[C@H](c3ccccc3)N2[C@H](c2ccc(OCCOC(=O)[C@H]3C[C@H]4C(=O)N5CCC[C@H]5C(=O)N4[C@H]3c3ccc(O)cc3)cc2)[C@@]12C(=O)Nc1ccc(I)cc12 | -1.7
O=C(N1CCCCC1)[C@]1(Cc2ccccc2)N=C(c2ccc(OCCCO)cc2)O[C@@H]1c1ccccc1 | -1.06
CCOC(=O)[C@H]1C/C=C/C[C@H](C(=O)OCC)C(=O)O[C@H]2[C@@H](OC)O[C@H](CO)[C@@H](OC(=O)c3c(OC)cccc3OC)[C@@H]2OC1=O | -3.48
C=C(CCCC)/C(=C/C[C@H](OC(=O)c1ccncc1)c1ccccc1OCCO)c1cnc2ccccc2c1 | 0.943
CCN(CC)c1ccc(N2CC=CC34O[C@@H]5C=CCCOC(=O)C5[C@H]3C(=O)N(CCCCCCO)[C@@H]4C2=O)cc1 (stereo not given in full) | 0.432
COC(=O)[C@@]1(Cc2ccc(OC)cc2)[C@H]2c3cc(C(=O)N4CCCC4)n(CCN4CNCC4=O)c3C[C@H]2CN1C(=O)c1ccccc1 | 0.696
CCC(CC)C(O)C1C=CC2C(=O)NC(=O)C2N1Nc1ccccn1 (stereo not given) | -0.29
O=C(CS)NCCCCCCNC(=O)[C@@H]1C[C@@H]2C(=O)NCC(=O)N2[C@@H]1c1cccc(OCCO)c1 | 0.502
